From PubChem BioAssay (EPA / NIEHS)
The source made the active and inactive calls. How the source made its calls: active means hit-call score of the fitted dose curve at least 0.9, where 1 is the maximum; inactive means score below 0.9.

Tests used:
[1] = read-out: catalase (CAT), CAT (gene 847); test: LTEA_HepaRG_CAT: Life Technologies and Expression Analysis (LTEA) Assay for catalase (CAT) using HepaRG (AID 2283452); settings: mRNA level, 48 h; actives raise or lower the signal;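 on AC50: TaqMan qRT-PCR signal normalized to ACTB GAPDH and POLR2A housekeeping genes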
In short: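 Expression of CAT was quantified by TaqMan qRT-PCR with ACTB/GAPDH/POLR2A normalization after 48 h chemical exposure of HepaRG. Eight-point half-log series, top 100 uM, in 0.5% DMSO; gain or loss fitted against vehicle.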

[2] = read-out: flavin-containing dimethylaniline monooxygenases 3 (FMO3), FMO3 (gene 2328); test: LTEA_HepaRG_FMO3: Life Technologies and Expression Analysis (LTEA) Assay for flavin-containing dimethylaniline monooxygenases 3 (FMO3) using HepaRG (AID 2283453); settings: mRNA level, 48 h; actives raise or lower the signal;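 on AC50: differentiated human HepaRG liver cells in serum-free induction medium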
In short: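 Eight-point concentration-response in serum-free HepaRG cultures (top 100 uM, 0.5% DMSO, 48 h). Read-out: FMO3 mRNA level normalized to three endogenous control genes, fitted bidirectionally versus vehicle.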

[3] = read-out: Cytochrome P450 (CYP1A1), CYP1A1 (gene 1543); test: LTEA_HepaRG_CYP1A1: Life Technologies and Expression Analysis (LTEA) Assay for Cytochrome P450 (CYP1A1) using HepaRG (AID 2283454); settings: mRNA level, 48 h; actives raise or lower the signal
In short: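 HepaRG, 48 h post-plating switched to serum-free induction medium; 8-pt conc-response (top 100 uM, half-log, 0.5% DMSO), duplicates, 48 h. Lysis in RLT, TaqMan qRT-PCR for CYP1A1; gain or loss vs DMSO.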

[4] = read-out: growth arrest and DNA damage 45 (GADD45A), GADD45A (gene 1647); test: LTEA_HepaRG_GADD45A: Life Technologies and Expression Analysis (LTEA) Assay for growth arrest and DNA damage 45 (GADD45A) using HepaRG (AID 2283458); settings: mRNA level, 48 h; actives raise or lower the signal
In short: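 HepaRG, 48 h exposure, 8 conc. (top 100 uM, half-log steps), 0.5% DMSO vehicle, duplicates. Read-out: qRT-PCR mRNA level, housekeeping-normalized (ACTB/GAPDH/POLR2A). Curves fit bidirectionally vs DMSO baseline.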

[5] = read-out: Forkhead box O3 (FOXO3), FOXO3 (gene 2309); test: LTEA_HepaRG_FOXO3: Life Technologies and Expression Analysis (LTEA) Assay for Forkhead box O3 (FOXO3) using HepaRG (AID 2283459); settings: mRNA level, 48 h; actives raise or lower the signal
In short: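 FOXO3 transcript measured by qRT-PCR (normalized to ACTB, GAPDH, POLR2A) after 48 h exposure of HepaRG cells in serum-free induction medium. Duplicates, eight half-log concentrations up to 100 uM, 0.5% DMSO; gain or loss fitted against DMSO.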

[6] = read-out: ABC Transporter (ABCB1), ABCB1 (gene 5243); test: LTEA_HepaRG_ABCB1: Life Technologies and Expression Analysis (LTEA) Assay for ABC Transporter (ABCB1) using HepaRG (AID 2283460); settings: mRNA level, 48 h; actives raise or lower the signal
In short: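 ABCB1 transcript level measured by TaqMan qRT-PCR against three housekeeping genes after 48 h chemical exposure of differentiated HepaRG cells. Top concentration 100 uM, half-log steps, eight points, 0.5% DMSO vehicle; bidirectional fit relative to DMSO.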

[7] = read-out: growth arrest and DNA damage 45 (GADD45B), GADD45B (gene 4616); test: LTEA_HepaRG_GADD45B: Life Technologies and Expression Analysis (LTEA) Assay for growth arrest and DNA damage 45 (GADD45B) using HepaRG (AID 2283461); settings: mRNA level, 48 h; actives raise or lower the signal
In short: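 HepaRG, ~100,000 cells/well, 48 h plating; serum-free induction medium; cpd 100 uM top, half-log x8, 0.5% DMSO, duplicate, 48 h; lysis in RLT, RNA isolation, qRT-PCR; norm ACTB/GAPDH/POLR2A; bidirectional fit vs DMSO.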

[8] = read-out: ABC Transporter (ABCC3), ABCC3 (gene 8714); test: LTEA_HepaRG_ABCC3: Life Technologies and Expression Analysis (LTEA) Assay for ABC Transporter (ABCC3) using HepaRG (AID 2283462); settings: mRNA level, 48 h; actives raise or lower the signal
In short: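 Human HepaRG, 48 h dosing, 8-pt half-log series from 100 uM, 0.5% DMSO vehicle, duplicates. ABCC3 mRNA by TaqMan qRT-PCR, housekeeping-normalized; bidirectional curve fit vs DMSO.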

[9] = read-out: ABC Transporter (ABCB11), ABCB11 (gene 8647); test: LTEA_HepaRG_ABCB11: Life Technologies and Expression Analysis (LTEA) Assay for ABC Transporter (ABCB11) using HepaRG (AID 2283463); settings: mRNA level, 48 h; actives raise or lower the signal
In short: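 ABCB11 transcript levels quantified by TaqMan qRT-PCR against three housekeeping genes after 48 h chemical exposure of HepaRG cultures. Concentrations up to 100 uM in half-log steps, 0.5% DMSO vehicle; both induction and suppression scored.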

[10] = read-out: ABC Transporter (ABCC2), ABCC2 (gene 1244); test: LTEA_HepaRG_ABCC2: Life Technologies and Expression Analysis (LTEA) Assay for ABC Transporter (ABCC2) using HepaRG (AID 2283464); settings: mRNA level, 48 h; actives raise or lower the signal
In short: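 HepaRG, 48 h post-plating; serum-free induction medium; cpd 8-pt, 100 uM top, half-log, 0.5% DMSO, duplicate, 48 h. Readout: ABCC2 mRNA by qRT-PCR, norm. ACTB/GAPDH/POLR2A. Bidirectional fit vs DMSO baseline.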

[11] = read-out: Broad substrate specificity ATP-binding cassette transporter ABCG2 (Homo sapiens) (UniProt Q9UNQ0); test: LTEA_HepaRG_ABCG2: Life Technologies and Expression Analysis (LTEA) Assay for ABC Transporter (ABCG2) using HepaRG (AID 2283465); settings: mRNA level, 48 h; actives raise or lower the signal
In short: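 ABCG2 transcript was quantified by TaqMan qRT-PCR against three housekeeping genes in HepaRG cells. Cells were treated in duplicate for 48 h across an 8-point half-log series up to 100 uM, with 0.5% DMSO vehicle. Gain or loss versus DMSO was fit.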

[12] = read-out: ATP-citrate lyase (ACLY), ACLY (gene 47); test: LTEA_HepaRG_ACLY: Life Technologies and Expression Analysis (LTEA) Assay for ATP-citrate lyase (ACLY) using HepaRG (AID 2283466); settings: mRNA level, 48 h; actives raise or lower the signal
In short: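 ACLY mRNA quantified by qRT-PCR on Fluidigm arrays against three housekeeping genes, after 48 h chemical treatment of HepaRG cells (top concentration 100 uM, half-log steps, 0.5% DMSO vehicle). Up- or down-regulation fitted relative to DMSO.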

[13] = read-out: Peroxisomal acyl-coenzyme A oxidase 1 (ACOX1) gene, ACOX1 (gene 51); test: LTEA_HepaRG_ACOX1: Life Technologies and Expression Analysis (LTEA) Assay for Peroxisomal acyl-coenzyme A oxidase 1 (ACOX1) gene using HepaRG (AID 2283467); settings: mRNA level, 48 h; actives raise or lower the signal
In short: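 ACOX1 transcript levels were quantified by TaqMan qRT-PCR against three housekeeping genes after 48 h chemical exposure of differentiated human HepaRG cells. Exposure used eight half-log steps topping at 100 uM, 0.5% DMSO vehicle, in duplicate. Bidirectional curve fits were made relative to DMSO.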

[14] = read-out: Alkaline Phosphatase, Placental (ALPP) gene, ALPP (gene 250); test: LTEA_HepaRG_ALPP: Life Technologies and Expression Analysis (LTEA) Assay for Alkaline Phosphatase, Placental (ALPP) gene using HepaRG (AID 2283468); settings: mRNA level, 48 h; actives raise or lower the signal
In short: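 HepaRG, 48 h plating then 48 h dosing, serum-free induction medium, 0.5% DMSO. 8 conc, half-log, max 100 uM, duplicates. Endpoint: ALPP transcript by qRT-PCR, housekeeping-normalized; gain or loss fitted vs DMSO.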

[15] = read-out: Bcl-2 (BAD) gene, BAD (gene 572); test: LTEA_HepaRG_BAD: Life Technologies and Expression Analysis (LTEA) Assay for Bcl-2 (BAD) gene using HepaRG (AID 2283469); settings: mRNA level, 48 h; actives raise or lower the signal
In short: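 Read-out: qRT-PCR of BAD mRNA, normalized to three housekeeping genes. Human HepaRG cultures got 48 h chemical exposure in 0.5% DMSO, duplicate eight-point half-log series topping at 100 uM. Gain or loss of signal fitted versus DMSO vehicle.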

[16] = read-out: Bcl-2 (BAX) gene, BAX (gene 581); test: LTEA_HepaRG_BAX: Life Technologies and Expression Analysis (LTEA) Assay for Bcl-2 (BAX) gene using HepaRG (AID 2283470); settings: mRNA level, 48 h; actives raise or lower the signal
In short: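 qRT-PCR read-out of BAX mRNA, normalized to three housekeeping genes, after 48 h chemical exposure of human HepaRG cells in serum-free induction medium; eight-point half-log series, top 100 uM, 0.5% DMSO vehicle; bidirectional fit versus DMSO.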

[17] = read-out: adenosine kinase (ADK) gene, ADK (gene 132); test: LTEA_HepaRG_ADK: Life Technologies and Expression Analysis (LTEA) Assay for adenosine kinase (ADK) gene using HepaRG (AID 2283471); settings: mRNA level, 48 h; actives raise or lower the signal
In short: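 ADK expression quantified by qRT-PCR, normalised to three housekeeping genes, after 48 h exposure of HepaRG cells to eight concentrations (top 100 uM, half-log steps, duplicate, 0.5% DMSO). Up- or down-regulation fitted relative to vehicle.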

[18] = read-out: CFLAR gene, CFLAR (gene 8837); test: LTEA_HepaRG_CFLAR: Life Technologies and Expression Analysis (LTEA) Assay for CFLAR gene using HepaRG (AID 2283455); settings: mRNA level, 48 h; actives raise or lower the signal
In short: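 Transcript level by qRT-PCR (normalized to ACTB, GAPDH and POLR2A) after 48 h chemical exposure of HepaRG cells, top concentration 100 uM with half-log steps, 0.5% DMSO vehicle, duplicates; fitted bidirectionally against DMSO baseline.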

[19] = read-out: Forkhead box O1 (FOXO1), FOXO1 (gene 2308); test: LTEA_HepaRG_FOXO1: Life Technologies and Expression Analysis (LTEA) Assay for Forkhead box O1 (FOXO1) using HepaRG (AID 2283456); settings: mRNA level, 48 h; actives raise or lower the signal
In short: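 FOXO1 transcript quantified by qRT-PCR after 48 h chemical exposure (top 100 uM, half-log steps, 0.5% DMSO) of HepaRG cells, housekeeping-normalized (ACTB/GAPDH/POLR2A). Changes fitted in both directions relative to vehicle.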

[20] = CEETOX_H295R_TESTO: CeeTox H295R High-throughput Steroidogenesis Assay for Testosterone (TESTO) (AID 2283457); settings: actives raise or lower the signal
In short: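 H295R, passage ≤10, 48 h dosing; media extracted with MTBE → HPLC-MS/MS for testosterone; 7-pt standard curve sets LLOQ/ULOQ; bidirectional fit vs DMSO; MTT viability same wells.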

Measured: AC50

Sequence of Broad substrate specificity ATP-binding cassette transporter ABCG2 (Homo sapiens) (Q9UNQ0 whole entry, looked up): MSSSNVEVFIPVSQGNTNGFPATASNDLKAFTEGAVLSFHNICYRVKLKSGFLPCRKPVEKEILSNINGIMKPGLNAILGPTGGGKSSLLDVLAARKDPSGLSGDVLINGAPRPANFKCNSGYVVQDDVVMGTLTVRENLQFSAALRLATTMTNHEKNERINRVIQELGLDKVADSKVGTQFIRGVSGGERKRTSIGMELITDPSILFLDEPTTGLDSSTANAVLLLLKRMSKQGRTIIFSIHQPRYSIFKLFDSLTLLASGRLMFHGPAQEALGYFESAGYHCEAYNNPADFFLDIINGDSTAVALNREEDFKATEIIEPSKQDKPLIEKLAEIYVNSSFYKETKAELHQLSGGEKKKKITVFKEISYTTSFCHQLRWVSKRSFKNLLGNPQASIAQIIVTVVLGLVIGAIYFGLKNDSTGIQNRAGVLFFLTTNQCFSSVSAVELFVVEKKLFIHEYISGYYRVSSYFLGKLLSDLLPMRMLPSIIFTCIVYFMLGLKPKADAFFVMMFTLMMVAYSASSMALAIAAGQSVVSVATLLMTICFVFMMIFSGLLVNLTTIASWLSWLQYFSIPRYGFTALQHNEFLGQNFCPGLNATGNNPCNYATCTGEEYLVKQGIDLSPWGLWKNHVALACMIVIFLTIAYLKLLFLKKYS

[As]#[In]
inactive: [1] | [2] | [3] | [4] | [5] | [6] | [7] | [8] | [9] | [10] | [11] | [12] | [13] | [14] | [15] | [16] | [17]

Cc1ccc([N+](=O)[O-])cc1
active: [6] 2.47 µM | [10] 13 µM
inactive: [1] | [2] | [18] | [19] | [4] | [5] | [7] | [8] | [9] | [11] | [12] | [13] | [14] | [15] | [16] | [17]

CCCCCCCCn1sccc1=O
active: [1] 85.6 µM | [2] 88.9 µM | [18] 78.9 µM | [8] 73.8 µM | [9] 72.1 µM | [13] 83.8 µM
inactive: [4] | [5] | [6] | [7] | [10] | [11] | [12] | [14] | [15] | [16] | [17]

Clc1ccc(C(c2ccc(Cl)cc2)C(Cl)(Cl)Cl)cc1
active: [2] 88.4 µM | [6] 50 µM | [10] 4.19 µM | [11] 0.788 µM
inactive: [1] | [18] | [19] | [4] | [5] | [7] | [8] | [9] | [12] | [13] | [14] | [15] | [16] | [17]

CCNS(=O)(=O)C(F)(F)C(F)(F)C(F)(F)C(F)(F)C(F)(F)C(F)(F)C(F)(F)C(F)(F)F
active: [2] 75.9 µM | [3] 69.3 µM | [9] 23.7 µM
inactive: [1] | [4] | [5] | [6] | [7] | [8] | [10] | [11] | [12] | [13] | [14] | [15] | [16] | [17]

CNC(=O)Oc1cccc2c1OC(C)(C)C2
active: [3] 50 µM | [4] 0.0409 µM | [7] 50 µM | [9] 28.4 µM
inactive: [1] | [2] | [20] | [5] | [6] | [8] | [10] | [11] | [12] | [13] | [14] | [15] | [16] | [17]

OCCOCCO
inactive: [1] | [2] | [3] | [19] | [4] | [5] | [6] | [7] | [8] | [9] | [10] | [11] | [12] | [13] | [14] | [15] | [16] | [17]
